# Results from article PMC7862700, “An all-to-all approach to the identification of sequence-specific readers for epigenetic DNA modifications on cytosine”.
# Experiments:
# Assay in all cases: DAPPL (digital affinity profiling via proximity ligation, sequencing); 10 mM Tris-HCl pH 7.5, 50 mM NaCl, 1 mM DTT, 4% glycerol, room temperature, 30 min; GST-TFs on glutathione beads, 16-mer random dsDNA library, 0.1% formaldehyde crosslink after washing; high values mean tight binding
# FEV = biological target: T1, FEV (Homo sapiens, UniProt Q99581 1-238); conditions: protein: recombinant; tags: N-terminal GST; dsDNA, one strand shown
# T1 sequence: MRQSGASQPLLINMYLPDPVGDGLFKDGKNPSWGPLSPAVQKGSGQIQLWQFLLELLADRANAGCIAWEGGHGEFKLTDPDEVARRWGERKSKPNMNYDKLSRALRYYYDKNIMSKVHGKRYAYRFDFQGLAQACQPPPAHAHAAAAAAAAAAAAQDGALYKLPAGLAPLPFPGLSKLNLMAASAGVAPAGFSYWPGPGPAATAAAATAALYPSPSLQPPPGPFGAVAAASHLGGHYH
# How it was run: (§1)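 Binding signal is each hexamer's read frequency for a factor divided by its frequency in the tag-only sample. The factors were GST-fused human transcription factors from yeast, captured on glutathione beads, DNA-barcoded and pooled with that sample. Pools were incubated with 200 nmole of a random double-stranded 16-mer DNA library in Tris/NaCl/DTT/glycerol buffer at room temperature for 30 min, then washed, crosslinked with 0.1% formaldehyde, proximity-ligated with BsaI/T4 ligase (1 h, 37 °C), PCR-amplified and sequenced on an Illumina NextSeq500.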
# ETV5 = ETV5 (Homo sapiens, UniProt P41161 1-510); conditions: protein: recombinant; tags: N-terminal GST; dsDNA, one strand shown
# How it was run: as §1
# HSF1 = HSF1 (Homo sapiens, UniProt Q00613 1-529); conditions: protein: recombinant; tags: N-terminal GST; chain copies: 3; dsDNA, one strand shown
# How it was run: as §1
# SPIC = biological target: T2, SPIC (Homo sapiens, UniProt Q8N5J4 1-248); conditions: protein: recombinant; tags: N-terminal GST; dsDNA, one strand shown
# T2 sequence: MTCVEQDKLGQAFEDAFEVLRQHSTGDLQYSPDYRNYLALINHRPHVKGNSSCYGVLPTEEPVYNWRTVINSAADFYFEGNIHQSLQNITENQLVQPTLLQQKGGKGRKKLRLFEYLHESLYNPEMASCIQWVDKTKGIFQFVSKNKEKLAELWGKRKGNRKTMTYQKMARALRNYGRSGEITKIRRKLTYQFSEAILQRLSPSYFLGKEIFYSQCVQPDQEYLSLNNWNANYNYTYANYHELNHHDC
# How it was run: as §1
# ELF4 = ELF4 (Homo sapiens, UniProt Q99607 1-663); conditions: protein: recombinant; tags: N-terminal GST; dsDNA, one strand shown
# How it was run: as §1
# ELK4 = biological target: T3, ELK4 (Homo sapiens, UniProt P28324-2 1-405); conditions: protein: recombinant; tags: N-terminal GST; dsDNA, one strand shown
# T3 sequence: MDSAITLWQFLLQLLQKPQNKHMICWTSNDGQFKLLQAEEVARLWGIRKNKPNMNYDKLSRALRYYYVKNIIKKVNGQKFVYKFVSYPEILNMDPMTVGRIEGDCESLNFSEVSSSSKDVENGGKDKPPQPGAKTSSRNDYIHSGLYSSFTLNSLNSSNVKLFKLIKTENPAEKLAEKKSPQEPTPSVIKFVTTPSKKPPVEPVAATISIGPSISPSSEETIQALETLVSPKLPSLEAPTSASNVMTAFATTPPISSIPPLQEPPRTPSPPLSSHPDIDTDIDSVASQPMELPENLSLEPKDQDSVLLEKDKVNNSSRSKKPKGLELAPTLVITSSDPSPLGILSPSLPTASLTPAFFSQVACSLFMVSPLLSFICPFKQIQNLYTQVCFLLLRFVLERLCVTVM
# How it was run: as §1
# ETV2 = biological target: T4, ETV2 (Homo sapiens, UniProt O00321 1-342); conditions: protein: recombinant; tags: N-terminal GST; dsDNA, one strand shown
# T4 sequence: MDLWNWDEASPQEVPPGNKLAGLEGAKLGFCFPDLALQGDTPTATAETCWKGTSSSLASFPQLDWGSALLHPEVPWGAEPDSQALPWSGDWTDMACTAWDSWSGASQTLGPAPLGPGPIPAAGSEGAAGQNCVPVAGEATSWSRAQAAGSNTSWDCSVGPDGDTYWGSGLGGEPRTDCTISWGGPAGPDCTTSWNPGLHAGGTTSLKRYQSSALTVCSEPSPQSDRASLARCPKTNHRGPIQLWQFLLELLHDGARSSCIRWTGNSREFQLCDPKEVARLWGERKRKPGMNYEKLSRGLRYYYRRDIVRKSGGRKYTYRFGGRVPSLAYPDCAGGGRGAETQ
# How it was run: as §1
# ELF3 = biological target: T5, ELF3 (Homo sapiens, UniProt P78545 1-371); conditions: protein: recombinant; tags: N-terminal GST; dsDNA, one strand shown
# T5 sequence: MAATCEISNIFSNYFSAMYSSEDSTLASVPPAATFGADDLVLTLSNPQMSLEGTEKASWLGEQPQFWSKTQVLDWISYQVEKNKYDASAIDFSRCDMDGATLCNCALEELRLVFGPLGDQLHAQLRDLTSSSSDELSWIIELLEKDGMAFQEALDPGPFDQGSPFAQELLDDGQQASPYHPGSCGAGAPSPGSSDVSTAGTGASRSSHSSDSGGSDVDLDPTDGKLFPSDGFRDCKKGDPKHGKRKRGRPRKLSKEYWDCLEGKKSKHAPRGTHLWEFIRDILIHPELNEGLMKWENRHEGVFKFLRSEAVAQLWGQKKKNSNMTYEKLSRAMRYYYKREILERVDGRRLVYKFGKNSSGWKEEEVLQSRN
# How it was run: as §1
# CRX = CRX (Homo sapiens, UniProt O43186 1-299); conditions: protein: recombinant; tags: N-terminal GST; dsDNA, one strand shown
# How it was run: as §1
# ETV1 = ETV1 (Homo sapiens, UniProt P50549 1-477); conditions: protein: recombinant; tags: N-terminal GST; dsDNA, one strand shown
# How it was run: as §1
# ERF = biological target: T6, ERF (Homo sapiens, UniProt P50548 1-548); conditions: protein: recombinant; tags: N-terminal GST; dsDNA, one strand shown
# T6 sequence: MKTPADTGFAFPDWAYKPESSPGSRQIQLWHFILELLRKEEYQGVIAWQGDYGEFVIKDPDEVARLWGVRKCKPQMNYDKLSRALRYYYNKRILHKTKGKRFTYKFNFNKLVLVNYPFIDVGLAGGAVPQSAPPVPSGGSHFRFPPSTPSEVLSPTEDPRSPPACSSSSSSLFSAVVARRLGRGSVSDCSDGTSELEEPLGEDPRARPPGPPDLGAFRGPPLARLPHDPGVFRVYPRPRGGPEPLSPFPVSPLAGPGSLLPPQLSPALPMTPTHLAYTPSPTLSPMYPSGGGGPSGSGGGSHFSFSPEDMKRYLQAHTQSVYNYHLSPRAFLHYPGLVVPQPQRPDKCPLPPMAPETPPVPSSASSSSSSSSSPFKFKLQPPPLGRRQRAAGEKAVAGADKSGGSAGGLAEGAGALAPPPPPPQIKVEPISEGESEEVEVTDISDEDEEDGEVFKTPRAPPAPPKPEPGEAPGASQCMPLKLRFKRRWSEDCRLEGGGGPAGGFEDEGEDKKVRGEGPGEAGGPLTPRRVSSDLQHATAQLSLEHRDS
# How it was run: as §1
# ETV3L = biological target: T7, ETV3L (Homo sapiens, UniProt Q6ZN32 1-361); conditions: protein: recombinant; tags: N-terminal GST; dsDNA, one strand shown
# T7 sequence: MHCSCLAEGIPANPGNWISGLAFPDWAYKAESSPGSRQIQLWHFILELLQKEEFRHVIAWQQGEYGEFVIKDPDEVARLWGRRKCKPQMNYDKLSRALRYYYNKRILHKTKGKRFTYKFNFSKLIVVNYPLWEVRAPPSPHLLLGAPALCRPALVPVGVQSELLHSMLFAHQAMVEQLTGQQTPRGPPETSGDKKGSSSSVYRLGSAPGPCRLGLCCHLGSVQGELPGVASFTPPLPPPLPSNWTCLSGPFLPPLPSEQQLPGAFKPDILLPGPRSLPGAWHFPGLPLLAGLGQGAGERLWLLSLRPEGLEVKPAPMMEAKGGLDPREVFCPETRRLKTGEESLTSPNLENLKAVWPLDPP
# How it was run: as §1
# ETS2 = biological target: T8, ETS2 (Homo sapiens, UniProt P15036 1-469); conditions: protein: recombinant; tags: N-terminal GST; dsDNA, one strand shown
# T8 sequence: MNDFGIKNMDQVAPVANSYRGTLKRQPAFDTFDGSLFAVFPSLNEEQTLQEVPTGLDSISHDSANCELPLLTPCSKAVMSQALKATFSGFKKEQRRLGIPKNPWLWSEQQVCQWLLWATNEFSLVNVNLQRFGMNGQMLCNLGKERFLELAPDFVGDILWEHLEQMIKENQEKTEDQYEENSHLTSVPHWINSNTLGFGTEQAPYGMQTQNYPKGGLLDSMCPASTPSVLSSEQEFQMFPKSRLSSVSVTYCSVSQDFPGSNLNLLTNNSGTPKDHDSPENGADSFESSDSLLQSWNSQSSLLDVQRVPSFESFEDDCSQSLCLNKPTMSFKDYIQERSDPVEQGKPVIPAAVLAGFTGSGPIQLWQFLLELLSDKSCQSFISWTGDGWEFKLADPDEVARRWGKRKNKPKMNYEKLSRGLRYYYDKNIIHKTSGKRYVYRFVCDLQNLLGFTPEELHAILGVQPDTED
# How it was run: as §1
# SPDEF = biological target: T9, SPDEF (Homo sapiens, UniProt O95238 1-335); conditions: protein: recombinant; tags: N-terminal GST; dsDNA, one strand shown
# T9 sequence: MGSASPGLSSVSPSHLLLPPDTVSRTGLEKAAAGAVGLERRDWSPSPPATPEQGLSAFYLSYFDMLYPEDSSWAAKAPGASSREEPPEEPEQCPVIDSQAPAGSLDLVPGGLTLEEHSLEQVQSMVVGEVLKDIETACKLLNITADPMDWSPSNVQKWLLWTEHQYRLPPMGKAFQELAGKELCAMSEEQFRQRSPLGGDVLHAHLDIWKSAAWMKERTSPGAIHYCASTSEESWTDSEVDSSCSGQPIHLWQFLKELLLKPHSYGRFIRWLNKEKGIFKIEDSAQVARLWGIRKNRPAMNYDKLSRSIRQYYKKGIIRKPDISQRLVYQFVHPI
# How it was run: as §1
# ETV7 = biological target: T10, ETV7 (Homo sapiens, UniProt Q9Y603 1-341); conditions: protein: recombinant; tags: N-terminal GST; dsDNA, one strand shown
# T10 sequence: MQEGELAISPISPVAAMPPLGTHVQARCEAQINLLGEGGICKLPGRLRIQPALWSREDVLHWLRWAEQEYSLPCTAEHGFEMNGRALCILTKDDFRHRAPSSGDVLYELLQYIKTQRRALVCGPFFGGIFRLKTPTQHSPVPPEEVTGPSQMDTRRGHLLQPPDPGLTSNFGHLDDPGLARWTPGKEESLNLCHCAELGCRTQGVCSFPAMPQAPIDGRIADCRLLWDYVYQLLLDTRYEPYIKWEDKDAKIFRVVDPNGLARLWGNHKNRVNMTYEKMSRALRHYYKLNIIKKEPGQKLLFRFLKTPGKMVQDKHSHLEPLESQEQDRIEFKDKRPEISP
# How it was run: as §1
# ELF5 = biological target: T11, ELF5 (Homo sapiens, UniProt Q9UKW6-2 1-255); conditions: protein: recombinant; tags: N-terminal GST; dsDNA, one strand shown
# T11 sequence: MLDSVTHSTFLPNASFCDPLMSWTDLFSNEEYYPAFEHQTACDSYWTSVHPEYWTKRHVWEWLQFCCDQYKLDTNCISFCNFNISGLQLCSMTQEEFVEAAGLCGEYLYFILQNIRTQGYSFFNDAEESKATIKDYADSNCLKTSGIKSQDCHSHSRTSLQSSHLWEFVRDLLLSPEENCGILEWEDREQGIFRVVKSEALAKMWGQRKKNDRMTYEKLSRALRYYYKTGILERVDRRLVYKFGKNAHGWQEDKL
# How it was run: as §1
# ETV3 = biological target: T12, ETV3 (Homo sapiens, UniProt P41162-2 1-143); conditions: protein: recombinant; tags: N-terminal GST; dsDNA, one strand shown
# T12 sequence: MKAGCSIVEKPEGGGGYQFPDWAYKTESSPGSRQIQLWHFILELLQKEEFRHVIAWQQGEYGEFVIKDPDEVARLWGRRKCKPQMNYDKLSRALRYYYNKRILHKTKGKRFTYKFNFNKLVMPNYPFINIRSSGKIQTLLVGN
# How it was run: as §1
# ETV6 = ETV6 (Homo sapiens, UniProt P41212 1-452); conditions: protein: recombinant; tags: N-terminal GST; dsDNA, one strand shown
# How it was run: as §1
# ELF4, sequence (Q99607 whole entry): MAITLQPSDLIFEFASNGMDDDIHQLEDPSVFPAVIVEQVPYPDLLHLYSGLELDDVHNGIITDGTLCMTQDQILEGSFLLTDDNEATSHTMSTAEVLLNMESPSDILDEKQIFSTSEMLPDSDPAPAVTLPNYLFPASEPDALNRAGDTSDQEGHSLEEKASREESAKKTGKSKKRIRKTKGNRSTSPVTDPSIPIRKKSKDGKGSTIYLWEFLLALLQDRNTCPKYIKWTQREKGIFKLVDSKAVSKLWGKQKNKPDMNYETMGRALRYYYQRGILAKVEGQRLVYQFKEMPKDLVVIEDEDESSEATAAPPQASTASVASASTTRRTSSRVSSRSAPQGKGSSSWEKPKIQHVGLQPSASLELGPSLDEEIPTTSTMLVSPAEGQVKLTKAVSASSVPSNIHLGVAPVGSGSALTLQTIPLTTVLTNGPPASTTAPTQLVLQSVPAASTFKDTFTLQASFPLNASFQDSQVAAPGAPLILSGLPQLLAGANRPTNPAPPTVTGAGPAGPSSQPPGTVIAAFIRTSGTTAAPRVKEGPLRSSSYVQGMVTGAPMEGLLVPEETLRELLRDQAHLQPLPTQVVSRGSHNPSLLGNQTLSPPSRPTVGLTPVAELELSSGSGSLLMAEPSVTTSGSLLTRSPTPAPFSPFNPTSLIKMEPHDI
# HSF1, sequence (Q00613 whole entry): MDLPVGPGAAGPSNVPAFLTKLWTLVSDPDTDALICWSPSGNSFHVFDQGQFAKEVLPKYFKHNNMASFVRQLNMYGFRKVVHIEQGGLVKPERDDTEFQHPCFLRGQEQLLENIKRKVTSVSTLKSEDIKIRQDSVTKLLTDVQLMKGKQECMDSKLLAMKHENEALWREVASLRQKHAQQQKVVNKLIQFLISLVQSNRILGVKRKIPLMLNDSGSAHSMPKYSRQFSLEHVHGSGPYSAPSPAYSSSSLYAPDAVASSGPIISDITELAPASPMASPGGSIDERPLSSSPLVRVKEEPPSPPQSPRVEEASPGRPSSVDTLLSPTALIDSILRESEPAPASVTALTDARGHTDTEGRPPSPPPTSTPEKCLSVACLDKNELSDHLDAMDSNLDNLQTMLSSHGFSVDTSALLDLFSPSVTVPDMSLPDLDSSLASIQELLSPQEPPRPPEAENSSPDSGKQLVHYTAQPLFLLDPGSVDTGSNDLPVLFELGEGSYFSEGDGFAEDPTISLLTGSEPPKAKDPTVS
# ETV6, sequence (P41212 whole entry): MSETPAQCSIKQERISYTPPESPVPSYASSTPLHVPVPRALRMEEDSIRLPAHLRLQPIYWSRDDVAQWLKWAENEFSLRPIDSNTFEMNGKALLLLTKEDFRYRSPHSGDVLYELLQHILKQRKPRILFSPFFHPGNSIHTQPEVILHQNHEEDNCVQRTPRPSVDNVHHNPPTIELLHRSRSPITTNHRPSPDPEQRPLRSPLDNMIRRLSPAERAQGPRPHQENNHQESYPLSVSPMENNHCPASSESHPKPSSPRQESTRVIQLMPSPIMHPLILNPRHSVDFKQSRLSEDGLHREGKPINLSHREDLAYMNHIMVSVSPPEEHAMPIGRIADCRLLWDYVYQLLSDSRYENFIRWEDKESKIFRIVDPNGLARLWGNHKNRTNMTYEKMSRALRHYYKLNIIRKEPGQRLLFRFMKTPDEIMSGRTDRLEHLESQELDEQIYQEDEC
# ETV5, sequence (P41161 whole entry): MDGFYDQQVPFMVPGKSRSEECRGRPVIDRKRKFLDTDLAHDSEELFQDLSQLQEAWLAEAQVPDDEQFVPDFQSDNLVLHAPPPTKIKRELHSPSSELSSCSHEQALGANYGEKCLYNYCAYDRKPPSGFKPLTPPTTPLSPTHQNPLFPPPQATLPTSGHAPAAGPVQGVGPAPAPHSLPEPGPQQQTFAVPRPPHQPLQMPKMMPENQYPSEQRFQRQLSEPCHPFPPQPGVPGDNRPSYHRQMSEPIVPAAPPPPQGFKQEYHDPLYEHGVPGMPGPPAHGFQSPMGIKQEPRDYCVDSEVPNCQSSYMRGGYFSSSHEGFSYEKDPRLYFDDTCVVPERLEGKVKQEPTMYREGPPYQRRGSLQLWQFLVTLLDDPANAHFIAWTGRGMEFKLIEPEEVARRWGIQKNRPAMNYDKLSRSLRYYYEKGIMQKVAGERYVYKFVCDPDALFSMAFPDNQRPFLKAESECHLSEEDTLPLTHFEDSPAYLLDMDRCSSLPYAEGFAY
# ETV1, sequence (P50549 whole entry): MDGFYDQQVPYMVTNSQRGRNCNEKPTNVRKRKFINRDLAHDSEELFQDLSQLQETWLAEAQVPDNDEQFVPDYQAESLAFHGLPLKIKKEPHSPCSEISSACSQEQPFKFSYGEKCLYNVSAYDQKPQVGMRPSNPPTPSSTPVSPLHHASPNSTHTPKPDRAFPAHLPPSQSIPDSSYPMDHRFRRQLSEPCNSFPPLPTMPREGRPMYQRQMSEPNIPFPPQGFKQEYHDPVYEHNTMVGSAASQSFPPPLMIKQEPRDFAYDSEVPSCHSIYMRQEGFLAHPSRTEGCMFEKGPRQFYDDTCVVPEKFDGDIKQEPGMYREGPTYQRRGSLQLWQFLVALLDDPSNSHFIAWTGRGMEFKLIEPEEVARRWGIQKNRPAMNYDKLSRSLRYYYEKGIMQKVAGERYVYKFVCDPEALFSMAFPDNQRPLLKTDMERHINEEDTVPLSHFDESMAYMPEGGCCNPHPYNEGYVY
# CRX, sequence (O43186 whole entry): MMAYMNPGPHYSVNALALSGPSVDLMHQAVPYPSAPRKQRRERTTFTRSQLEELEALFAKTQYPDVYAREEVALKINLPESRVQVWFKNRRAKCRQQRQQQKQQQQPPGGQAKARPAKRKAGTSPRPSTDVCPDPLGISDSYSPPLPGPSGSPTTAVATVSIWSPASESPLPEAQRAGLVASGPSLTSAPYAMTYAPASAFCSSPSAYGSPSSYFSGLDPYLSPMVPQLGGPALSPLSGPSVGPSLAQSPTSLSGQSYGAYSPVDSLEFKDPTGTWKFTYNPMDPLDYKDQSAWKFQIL
sequence,measurement,setting,value
TCACCT,binding signal,FEV,"1.17 fold enrichment (6-mer frequency, TF over GST control)"
same,binding signal,ETV5,"1.18 fold enrichment (6-mer frequency, TF over GST control)"
same,binding signal,HSF1,"1.03 fold enrichment (6-mer frequency, TF over GST control)"
same,binding signal,SPIC,"1.31 fold enrichment (6-mer frequency, TF over GST control)"
same,binding signal,ELF4,"1.33 fold enrichment (6-mer frequency, TF over GST control)"
same,binding signal,ELK4,"1.12 fold enrichment (6-mer frequency, TF over GST control)"
same,binding signal,ETV2,"1.21 fold enrichment (6-mer frequency, TF over GST control)"
same,binding signal,ELF3,"1.25 fold enrichment (6-mer frequency, TF over GST control)"
same,binding signal,CRX,"1.15 fold enrichment (6-mer frequency, TF over GST control)"
same,binding signal,ETV1,"1.19 fold enrichment (6-mer frequency, TF over GST control)"
same,binding signal,ERF,"1.2 fold enrichment (6-mer frequency, TF over GST control)"
same,binding signal,ETV3L,"1.17 fold enrichment (6-mer frequency, TF over GST control)"
same,binding signal,ETS2,"1.09 fold enrichment (6-mer frequency, TF over GST control)"
same,binding signal,SPDEF,"1.22 fold enrichment (6-mer frequency, TF over GST control)"
same,binding signal,ETV7,"1.19 fold enrichment (6-mer frequency, TF over GST control)"
same,binding signal,ELF5,"1.21 fold enrichment (6-mer frequency, TF over GST control)"
same,binding signal,ETV3,"1.2 fold enrichment (6-mer frequency, TF over GST control)"
same,binding signal,ETV6,"1.19 fold enrichment (6-mer frequency, TF over GST control)"
